# Test results as given in PubChem BioAssay (NCATS).
# Records with an inconclusive call do not appear. Activity calls are given as the source filed them. Unless noted, calls come from the whole dose curve.
# Experiments:
# [1] = biological target: Bile acid receptor (Homo sapiens) (UniProt Q96RI1); experiment: qHTS assay for small molecule antagonists of farnesoid X receptor signaling (AID 588526); note: potency is the fitted concentration of half-maximal effect
# Method in brief: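 Antagonist mode: titrated compounds tested against chenodeoxycholic acid stimulation (normalized to 50 uM CDCA and DMSO) in GeneBLAzer HEK293T cells for 16 h. Beta-lactamase read by CCF4 fluorescence; IC50 from Hill fits.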
# [2] = biological target: Bile acid receptor (Homo sapiens) (UniProt Q96RI1); experiment: qHTS assay for small molecule agonists of farnesoid X receptor signaling (AID 588527); conditions: HEK293T FXR-UAS-bla, beta-lactamase ratio, 16 h; activation: stronger effect = higher value;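 note: series mostly up to about 77 µM; 0% = vehicle basal and 100% = reference agonist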
# Method in brief: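 Quantitative HTS used FXR-UAS-bla HEK293T cells with 16 h compound incubation at 37 C. EC50 values came from concentration-response curves normalized to chenodeoxycholic acid.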
# [3] = biological target: Vitamin D3 receptor (Homo sapiens) (UniProt P11473); experiment: qHTS assay for small molecule antagonists of vitamin D receptor signaling (AID 588541); note: potency is the fitted concentration of half-maximal effect
# Chain of Vitamin D3 receptor (Homo sapiens) (P11473 whole entry, looked up): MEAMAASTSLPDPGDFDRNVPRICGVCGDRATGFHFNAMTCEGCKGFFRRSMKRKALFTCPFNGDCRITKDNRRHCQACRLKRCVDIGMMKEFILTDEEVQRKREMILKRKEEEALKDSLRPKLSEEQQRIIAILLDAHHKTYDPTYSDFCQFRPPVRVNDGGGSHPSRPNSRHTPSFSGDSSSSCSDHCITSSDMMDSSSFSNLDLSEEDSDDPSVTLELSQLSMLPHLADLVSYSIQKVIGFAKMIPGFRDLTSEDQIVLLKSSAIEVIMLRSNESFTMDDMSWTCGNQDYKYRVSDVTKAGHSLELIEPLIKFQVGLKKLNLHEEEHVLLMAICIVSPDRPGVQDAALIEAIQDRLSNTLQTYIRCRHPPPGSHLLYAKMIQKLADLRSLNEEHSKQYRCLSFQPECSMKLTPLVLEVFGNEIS
# Method in brief: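 VDR-UAS-bla HEK293T cells in 2% charcoal-stripped FBS were stimulated with 1-alpha,25-dihydroxyvitamin D3 (3 nM final) plus compound for 16 h at 37 C. The beta-lactamase CCF4 readout was normalized to 50 nM agonist and DMSO, and Hill fits gave IC50.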
# [4] = biological target: Vitamin D3 receptor (Homo sapiens) (UniProt P11473); experiment: qHTS assay for small molecule agonists of vitamin D receptor signaling (AID 588543);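 note: 0% = DMSO basal and 100% = reference agonist control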
# Method in brief: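 Reporter cells (HEK293T, VDR-UAS-bla) were seeded in medium with 2% charcoal-stripped serum and incubated 5 h, then compounds in concentration series were added for 16 h at 37 °C. Stimulation was scaled between DMSO basal and 50 nM 1α,25-dihydroxyvitamin D3.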
# [5] = biological target: Retinoic acid receptor RXR-alpha (Homo sapiens) (UniProt P19793); experiment: qHTS assay for small molecule agonists of retinoid X receptor alpha signaling (AID 588544); note: potency is the fitted concentration of half-maximal effect;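 for activation: 0% = DMSO basal wells and 100% = reference agonist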
# Chain of Retinoic acid receptor RXR-alpha (Homo sapiens) (P19793 whole entry, looked up): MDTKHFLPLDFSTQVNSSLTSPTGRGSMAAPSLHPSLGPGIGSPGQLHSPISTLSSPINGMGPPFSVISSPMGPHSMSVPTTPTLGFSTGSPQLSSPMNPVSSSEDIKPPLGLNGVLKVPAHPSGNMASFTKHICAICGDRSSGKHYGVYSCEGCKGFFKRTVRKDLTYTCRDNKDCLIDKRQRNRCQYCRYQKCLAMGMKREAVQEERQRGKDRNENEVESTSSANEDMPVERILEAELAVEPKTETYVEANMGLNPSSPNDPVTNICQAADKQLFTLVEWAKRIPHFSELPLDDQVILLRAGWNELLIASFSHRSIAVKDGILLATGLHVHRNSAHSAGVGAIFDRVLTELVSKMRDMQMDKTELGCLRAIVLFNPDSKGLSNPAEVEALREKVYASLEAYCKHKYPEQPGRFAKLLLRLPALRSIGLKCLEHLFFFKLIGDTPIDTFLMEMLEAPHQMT
# [6] = biological target: Thyroid hormone receptor beta (Homo sapiens) (UniProt P10828); experiment: qHTS assay for small molecule agonists of thyroid hormone receptor beta signaling (AID 588545)
# Chain of Thyroid hormone receptor beta (Homo sapiens) (P10828 whole entry, looked up): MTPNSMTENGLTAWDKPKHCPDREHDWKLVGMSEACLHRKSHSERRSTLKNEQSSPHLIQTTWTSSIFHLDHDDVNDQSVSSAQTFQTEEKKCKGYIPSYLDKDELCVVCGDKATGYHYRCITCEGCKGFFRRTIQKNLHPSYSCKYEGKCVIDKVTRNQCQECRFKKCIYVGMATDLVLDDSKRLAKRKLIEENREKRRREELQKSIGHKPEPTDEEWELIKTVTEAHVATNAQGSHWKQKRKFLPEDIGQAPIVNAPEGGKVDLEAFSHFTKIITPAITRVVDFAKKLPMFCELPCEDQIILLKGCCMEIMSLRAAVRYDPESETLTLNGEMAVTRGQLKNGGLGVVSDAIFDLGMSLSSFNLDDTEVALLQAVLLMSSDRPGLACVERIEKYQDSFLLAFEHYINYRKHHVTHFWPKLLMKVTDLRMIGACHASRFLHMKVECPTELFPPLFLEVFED
# Method in brief: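 In this cell-based screen, titrated compounds act on HEK 293 cells held in medium with 2% charcoal/dextran FBS, NEAA and pyruvate for 18 hrs at 37 C. Responses are expressed relative to T3 (10 nM) as 100% and basal DMSO as 0%.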
# [7] = qHTS assay for small molecule antagonists of retinoid X receptor alpha signaling (AID 588546; active = well fitted inhibition curve with a large enough effect in the signal ratio, with a control signal flat, not every such curve was filed as active; the % refers to the signal ratio;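 note: cells stimulated with 9-cis-retinoic acid as agonist; % is set by controls: 0 for no effect and ±100 for the full control effect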); conditions: HEK293T RXRa-UAS-bla, beta-lactamase ratio, antagonist mode; measured here: W530 green channel, cytotoxicity proxy
# Method in brief: (§1)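 Beta-lactamase reporter inhibition, read as CCF4 fluorescence ratio (ex 405, em 460/530 nm) after 2 h at RT. HEK293T UAS-bla cells, 2500/well, were stimulated with 9-cis-RA at 500 or 100 nM final alongside test compound for 18 h at 37 C.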
# [8] = biological target: Retinoic acid receptor RXR-alpha (Homo sapiens) (UniProt P19793); experiment: as above; conditions: HEK293T RXRa-UAS-bla, beta-lactamase ratio, antagonist mode
# Method in brief: as §1
# [9] = qHTS assay for small molecule activators of the p53 signaling pathway (AID 651743; active = well fitted activation curve with a large enough effect in the signal ratio, not every such curve was filed as active; the % refers to the signal ratio; note: series mostly up to about 92 µM; % of control where 0% means no effect); conditions: HCT-116 p53RE-bla, beta-lactamase FRET ratio, 16 h; activation: stronger effect = higher value
# Method in brief: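 p53RE-bla HCT-116 cells carrying a beta-lactamase reporter under p53 response elements were exposed to compounds for 16 hours at 37 C. Reporter activity read as fluorescence after 2 hours at room temperature with LiveBLAzer B/G FRET substrate.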
# [10] = qHTS assay for small molecule activators of the nuclear factor-kappa B (NF-kB) signaling pathway (AID 651749; active = well fitted activation curve with a large enough effect in the signal ratio; the % refers to the signal ratio; note: series mostly up to about 77 µM; % of control where 0% means no effect); conditions: NF-kB-bla ME-180 cells, beta-lactamase FRET ratio, 16 h; activation: stronger effect = higher value
# Method in brief: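 NF-kB-bla ME-180 cells carrying a beta-lactamase reporter under an NF-kB response element, 2,000 cells/well, exposed to compound for 16 hr at 37C; FRET-based beta-lactamase fluorescence read-out of pathway activation.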
# [11] = qHTS assay for environmental chemicals that activate the Aryl hydrocarbon Receptor (AhR) signaling pathway (AID 651777; active = well fitted curve in the direction sought with a large enough effect; an effect the other way counts as inactive or inconclusive; note: nearly all actives have a fitted effect of over 15% in size; note: potency is the fitted concentration of half-maximal effect; for activation: % of control where 0% means no effect); conditions: 1A2-DRE human hepatoma cells, luciferase, 24 h; activation: stronger effect = higher value
# Method in brief: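 Luminescence read-out: One-Glo added for 30 min at RT after 24 hr compound treatment (37 C, 5% CO2) of human hepatoma cells expressing a DRE/CYP1A2 promoter–luciferase reporter; increased signal indicates AhR activation.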
# [12] = biological target: Peroxisome proliferator-activated receptor alpha (Homo sapiens) (UniProt Q07869); experiment: qHTS assay for small molecule agonists of the peroxisome proliferator-activated receptor alpha (PPARalpha) signaling pathway (AID 651778; active = well fitted curve in the direction sought with a large enough effect; an effect the other way counts as inactive or inconclusive; note: % of control where 0% means no effect); conditions: PathHunter PPARalpha complementation, chemiluminescence, 6 h; max response: stronger effect = higher value
# Chain of Peroxisome proliferator-activated receptor alpha (Homo sapiens) (Q07869 whole entry, looked up, the tested form may be a part): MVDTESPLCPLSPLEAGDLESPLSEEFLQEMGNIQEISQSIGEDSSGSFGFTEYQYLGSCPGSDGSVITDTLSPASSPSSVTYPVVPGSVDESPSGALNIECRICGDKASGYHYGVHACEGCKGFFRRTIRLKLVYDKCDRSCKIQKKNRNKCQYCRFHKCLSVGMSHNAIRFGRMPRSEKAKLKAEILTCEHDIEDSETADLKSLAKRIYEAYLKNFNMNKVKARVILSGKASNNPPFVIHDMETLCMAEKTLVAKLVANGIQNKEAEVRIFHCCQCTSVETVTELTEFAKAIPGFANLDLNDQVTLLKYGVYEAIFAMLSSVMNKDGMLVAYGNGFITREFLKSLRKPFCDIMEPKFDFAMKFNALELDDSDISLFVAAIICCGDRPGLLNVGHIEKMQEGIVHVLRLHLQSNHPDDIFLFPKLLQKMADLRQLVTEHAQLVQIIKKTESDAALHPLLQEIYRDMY
# Method in brief: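 Enzyme-fragment complementation assay in which ligand-bound PPARalpha translocates and forms an active enzyme that generates chemiluminescence. Cells were plated overnight, exposed to compound for 6 hr at 37 C, and then given detection reagent for 60 min at room temperature.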
# [13] = qHTS assay for small molecule agonists of the antioxidant response element (ARE) signaling pathway measured by Nrf2-dependant transcriptional activity (AID 720636; active = well fitted curve in the direction sought with a large enough effect in the repeat runs; an effect the other way counts as inactive or inconclusive;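 note: HepG2 cells with an ARE-driven luciferase reporter; % of control where 0% means no effect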)
# Method in brief: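 HepG2 ARE-luc reporter line, 1% dialyzed FBS; 6 hr attachment at 37 C, compound pinned in, 16 hr at 37 C/5% CO2; ONE-Glo, 30 min RT, luminescence read.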
# [14] = qHTS assay for small molecule agonists of the antioxidant response element (ARE) signaling pathway measured by Nrf2-dependant transcriptional activity - cell viability counter screen (AID 720653; active = well fitted curve in the direction sought with a large enough effect in the repeat runs; an effect the other way counts as inactive or inconclusive; note: % is set by controls: 0 for no effect and ±100 for the full control effect); conditions: ARE-bla HepG2 viability, CellTiter-Glo ATP luminescence, 16 h; max response: stronger effect = lower value
# Method in brief: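 ARE-bla HepG2 cells treated with compounds for 16 h at 37C; this counter screen measures viability as intracellular ATP by CellTiter-Glo luminescence after 30 min at room temperature.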
# [15] = qHTS assay for cell viability of HEK293 cells (AID 743288; active = well fitted curve in the direction sought with a large enough effect; an effect the other way counts as inactive or inconclusive; note: nearly all actives have a fitted effect of over 50% in size; note: potency is the fitted concentration of half-maximal effect; for max response: % is set by controls: 0 for no effect and ±100 for the full control effect); conditions: ATP luminescence (CellTiter-Glo), 18 h; max response: stronger effect = lower value
# Method in brief: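 HEK293 parental, 2,000 cells/well; ≥5 h pre-incubation 37 C; pintool compound addition; 18 h, 37 C; CellTiter-Glo 30 min RT; luminescence read.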
# [16] = qHTS assay for cell viability of the p53RE-bla HCT-116 cell line (AID 743292; active = well fitted curve in the direction sought with a large enough effect; an effect the other way counts as inactive or inconclusive; note: % is set by controls: 0 for no effect and ±100 for the full control effect; nearly all actives have a fitted effect of over 55% in size)
# Method in brief: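 Luminescent ATP quantitation (CellTiter-Glo) served as the viability read-out; reagent was added after 16 h compound exposure at 37 C and read after 30 min at room temperature. Cells: p53RE-bla HCT-116, 4,000 per well.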
# [17] = biological target: Peroxisome proliferator-activated receptor delta (Homo sapiens) (UniProt Q03181); experiment: qHTS assay for small molecule agonists of peroxisome proliferator-activated receptor delta signaling (AID 588534);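 note: 0% = DMSO basal wells and 100% = positive control agonist at 10 µM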
# Chain of Peroxisome proliferator-activated receptor delta (Homo sapiens) (Q03181 whole entry, looked up): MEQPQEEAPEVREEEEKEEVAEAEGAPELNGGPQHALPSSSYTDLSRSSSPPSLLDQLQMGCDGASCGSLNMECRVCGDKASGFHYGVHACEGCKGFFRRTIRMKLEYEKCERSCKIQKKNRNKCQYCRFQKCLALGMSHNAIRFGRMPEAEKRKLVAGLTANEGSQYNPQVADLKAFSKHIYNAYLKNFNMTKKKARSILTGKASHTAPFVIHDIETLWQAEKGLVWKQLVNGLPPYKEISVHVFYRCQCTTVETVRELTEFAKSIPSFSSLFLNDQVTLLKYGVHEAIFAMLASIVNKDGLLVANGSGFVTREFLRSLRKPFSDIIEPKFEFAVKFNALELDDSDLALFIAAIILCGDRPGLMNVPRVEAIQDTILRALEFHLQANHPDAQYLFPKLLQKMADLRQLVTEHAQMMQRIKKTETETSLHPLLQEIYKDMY
# Method in brief: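 Cells carrying a PPAR-delta beta-lactamase reporter were treated with compounds for 18 h at 37 °C in agonist mode. CCF4 fluorescence was read after 2 h; EC50 and efficacy from Hill fits.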
# [18] = qHTS assay for small molecule antagonists of peroxisome proliferator-activated receptor delta signaling (AID 588535; active = well fitted inhibition curve with a large enough effect in the signal ratio, with a control signal flat, not every such curve was filed as active; the % refers to the signal ratio;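 for max response: cells co-treated with a PPAR-delta agonist as stimulator during compound exposure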); conditions: HEK293T PPARd-UAS-bla, beta-lactamase FRET ratio, 18 h; 460 nm channel
# Method in brief: (§2)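 Antagonist-mode beta-lactamase reporter (GeneBLAzer PPAR-delta-UAS-bla) in HEK293T cells, 2% charcoal/dextran FBS, 4000 cells/well. Compound titrations, 18 h at 37 C; CCF4 ratio read, IC50 and efficacy from Hill fits.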
# [19] = biological target: Peroxisome proliferator-activated receptor delta (Homo sapiens) (UniProt Q03181); experiment: as above
# Method in brief: as §2
# [20] = biological target: Nuclear receptor subfamily 1 group I member 2 (Rattus norvegicus) (UniProt Q9R1A7); experiment: qHTS assay for small molecule activators of the rat pregnane X receptor (rPXR) signaling pathway (AID 651751; call rule not given here; note: 0% is about no effect); conditions: rPXR reporter cells, luciferase (One-Glo), 24 h
# Chain of Nuclear receptor subfamily 1 group I member 2 (Rattus norvegicus) (Q9R1A7 whole entry, looked up): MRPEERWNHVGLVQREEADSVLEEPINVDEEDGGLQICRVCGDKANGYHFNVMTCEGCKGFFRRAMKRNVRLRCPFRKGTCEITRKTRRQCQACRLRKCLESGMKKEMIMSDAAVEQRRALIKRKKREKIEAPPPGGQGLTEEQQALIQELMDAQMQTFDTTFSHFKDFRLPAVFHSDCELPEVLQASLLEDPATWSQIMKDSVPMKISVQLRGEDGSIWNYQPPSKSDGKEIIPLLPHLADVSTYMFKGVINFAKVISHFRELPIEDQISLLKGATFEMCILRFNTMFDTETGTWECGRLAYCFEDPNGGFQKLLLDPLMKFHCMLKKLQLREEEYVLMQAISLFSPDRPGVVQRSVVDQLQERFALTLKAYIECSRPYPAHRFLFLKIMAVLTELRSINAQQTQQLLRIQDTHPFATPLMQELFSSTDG
# Chain of Bile acid receptor (Homo sapiens) (Q96RI1 whole entry, looked up): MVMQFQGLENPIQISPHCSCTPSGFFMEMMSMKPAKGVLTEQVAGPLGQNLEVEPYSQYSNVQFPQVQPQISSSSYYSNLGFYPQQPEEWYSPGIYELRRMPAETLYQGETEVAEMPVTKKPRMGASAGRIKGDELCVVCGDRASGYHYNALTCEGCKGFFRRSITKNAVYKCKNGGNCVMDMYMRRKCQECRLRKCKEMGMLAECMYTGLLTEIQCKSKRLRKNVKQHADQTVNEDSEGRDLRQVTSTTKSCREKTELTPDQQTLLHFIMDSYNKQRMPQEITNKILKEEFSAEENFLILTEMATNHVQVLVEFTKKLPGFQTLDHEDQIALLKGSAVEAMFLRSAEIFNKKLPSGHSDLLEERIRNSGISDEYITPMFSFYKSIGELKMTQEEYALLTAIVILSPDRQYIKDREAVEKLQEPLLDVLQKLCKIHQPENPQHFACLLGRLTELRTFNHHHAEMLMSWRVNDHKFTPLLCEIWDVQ
compound,measurement,setting,value
FC(F)C(F)(F)OCC(Cn1cncn1)c1ccc(Cl)cc1Cl (centres undefined),Potency,[1],inactive
same,activation,[2],1.13% (inactive)
same,Potency,[3],inactive
same,outcome,[4],inactive
same,Potency,[5],inactive
same,Potency,[6],inactive
same,max response,[7],-6.39%
same,max response,[8],4.82% (inactive)
same,activation,[9],0.478% (inactive)
same,activation,[10],0.464% (inactive)
same,activation,[11],2.65% (inactive)
same,max response,[12],-0.725% (inactive)
same,Potency,[13],inactive
same,max response,[14],4.71% (inactive)
same,max response,[15],-9.21% (inactive)
same,Potency,[16],inactive
Nc1nc(N)nc(N)n1,Potency,[1],inactive
same,activation,[2],0.442% (inactive)
same,outcome,[17],inactive
same,max response,[18],16%
same,Potency,[19],inactive
same,Potency,[3],inactive
same,outcome,[4],inactive
same,Potency,[5],inactive
same,Potency,[6],inactive
same,max response,[7],-0.207%
same,max response,[8],-7.03% (inactive)
same,activation,[9],-2.16% (inactive)
same,activation,[10],-1.8% (inactive)
same,max response,[12],-3.29% (inactive)
same,Potency,[13],inactive
same,Potency,[16],inactive
same,max response,[20],-3.43% (inactive)
CN/C(=N/[N+](=O)[O-])NCC1CCOC1 (centres undefined),Potency,[1],inactive
same,activation,[2],-2.75% (inactive)
same,outcome,[17],inactive
same,max response,[18],22.2%
same,Potency,[19],inactive
same,Potency,[3],inactive
same,outcome,[4],inactive
same,Potency,[5],inactive
same,Potency,[6],inactive
same,activation,[9],3.08% (inactive)
same,activation,[10],-0.877% (inactive)
same,activation,[11],-0.372% (inactive)
same,max response,[12],-0.384% (inactive)
same,Potency,[13],inactive
same,max response,[14],-9.26% (inactive)
same,max response,[15],-6.54% (inactive)
same,Potency,[16],inactive
CCS(=O)(=O)c1cccnc1S(=O)(=O)NC(=O)Nc1nc(OC)cc(OC)n1,Potency,[1],inactive
same,activation,[2],0.0623% (inactive)
same,outcome,[17],inactive
same,max response,[18],-45%
same,Potency,[19],inactive
same,Potency,[3],inactive
same,outcome,[4],inactive
same,Potency,[6],inactive
same,max response,[7],-3.64%
same,max response,[8],8.72% (inactive)
same,activation,[9],-3.66% (inactive)
same,activation,[10],-1.37% (inactive)
same,Potency,[11],31.6 µM (active)
same,max response,[12],-2.57% (inactive)
same,max response,[14],15.3% (inactive)
same,max response,[15],-6.2% (inactive)
same,Potency,[16],inactive
same,max response,[20],-1.1% (inactive)
CSc1nnc(C(C)(C)C)c(=O)n1N,Potency,[1],inactive
same,activation,[2],-6.5% (inactive)
same,outcome,[17],inactive
same,max response,[18],-34.1%
same,Potency,[19],inactive
same,Potency,[3],inactive
same,outcome,[4],inactive
same,Potency,[5],39.8 µM (active)
same,Potency,[6],inactive
same,max response,[7],-12%
same,max response,[8],6.64% (inactive)
same,activation,[9],-4.16% (inactive)
same,activation,[10],-0.061% (inactive)
same,max response,[12],-2.71% (inactive)
same,Potency,[13],inactive
same,max response,[14],6.99% (inactive)
same,max response,[15],-4.13% (inactive)
same,Potency,[16],inactive
same,max response,[20],0.612% (inactive)
O=[N+]([O-])c1cc(C(F)(F)F)c(Cl)c([N+](=O)[O-])c1Nc1ncc(C(F)(F)F)cc1Cl,Potency,[1],25.1 µM (active)
same,activation,[2],2.48% (inactive)
same,outcome,[17],inactive
same,Potency,[3],22.4 µM (active)
same,max response,[12],-9.03% (inactive)
same,Potency,[13],inactive
same,Potency,[15],35.5 µM (active)
